This is an account of results in PubChem BioAssay AID709 (SRMLSC, 2007).

Among all 65,000 compounds or so, about 3,600 (5.5%) were called active. The sample holds actives, similar compounds and a random draw of the others, so the mix is not that of the screen. Values without a mark were called inactive.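 How the source made its calls: active means at 10 µM, mean starting fluorescence two-fold or more over control wells; inactive means the rest.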

The nature of this test: intrinsic fluorescence of library compounds, ex339/em460 – biochemical, MLSMR library, data from DPM-DC assay, artefact control, profiling panel (AID 709).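 Further: signal is the first read of a kinetic run.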 As to conditions: compound autofluorescence, ex339/em460 nm, NADH buffer; at 10 µM; stronger effect = higher value; 1 = no-compound wells, NADH background.
For the compound `CO/N=C(\C(=O)N[C@@H]1C(=O)N2C(C(=O)O)=C(COC(C)=O)CS[C@H]12)c1csc(N)n1` (stereo in doubt), the fluorescence fold increase is 1.08.

Regarding `CC(C)C(NC(=O)c1cccc(S(=O)(=O)N2CCOCC2)c1)C(=O)NCCc1ccccn1` (stereo not given), the fluorescence fold increase was 1.06.

As for `N#Cc1nc(Cc2ccccc2)oc1NCCc1ccccc1`, the fluorescence fold increase was 1.1.

Turning to `Cc1c(C(=O)OCc2cc(=O)n3cc(Br)ccc3n2)oc2ccccc12`, the fluorescence fold increase is 1.07.

On to `O=C(COC(=O)c1ccc(Oc2ccccc2)cc1)Nc1nnc(-c2ccccc2)o1`, for which the fluorescence fold increase was 1.19.

Regarding `COc1ccc(-n2ncc3c(N4CCc5ccccc54)ncnc32)cc1`, the fluorescence fold increase was 3.76 (active).

Take `C=CCn1c(N)c(C(=O)OCC(C)C)c2nc3ccccc3nc21`: the fluorescence fold increase was 3.79 (active).

Regarding `CCc1c(C)nc(N2CCN(Cc3ccccc3)CC2)[nH]c1=O`, the fluorescence fold increase was 1.06.

For `CCCCC(=O)Nc1cc(C)c2c(=O)oc3ccccc3c2n1`, the fluorescence fold increase was 1.19.

Regarding `COC(=O)c1ccc2c(=O)n(CC3CCCO3)c(=S)[nH]c2c1` (stereo not given), the fluorescence fold increase was 1.06.

Consider `CC1CCc2c(sc(NC(=O)c3ccc(Cn4cc(Br)cn4)o3)c2C(N)=O)C1` (stereo not given), for which the fluorescence fold increase was 3.78 (active).

Take `CCCCn1c(SCC(=O)NCC2CCCO2)nc2ccc(N3CCOCC3)cc2c1=O` (stereo not given): the fluorescence fold increase is 4.22 (active).

With `CCCn1c(O)c(CN2CCCC(C)C2)c(C)c(C#N)c1=O` (stereo not given), the fluorescence fold increase is 1.26.

Take `Cc1ccc(S(=O)(=O)NC(C)C(=O)Nc2ccccc2C(=O)N2CCCC2)cc1` (stereo not given): the fluorescence fold increase was 1.1.

On to `CCOc1ccc(NC(=O)CCS(=O)(=O)c2cccc3nsnc23)cc1`, for which the fluorescence fold increase is 1.08.

For the compound `O=C(Cn1c(-c2ccccn2)nc2ccccc21)NCCN1CCOCC1`, the fluorescence fold increase is 1.39.

With `CCCCc1cc(=O)oc2cc(C)cc(OCc3nn[nH]n3)c12`, the fluorescence fold increase was 3.84 (active).

As to `Cc1ccc(Oc2nc3ccccc3n3c(C)nnc23)cc1`, the fluorescence fold increase was 1.08.

In the case of `Cc1ccc(C(=O)N2CCCCCC2)cc1Br`, the fluorescence fold increase was 1.08.

Take `CC(=O)N=c1ncn(CC(COC(C)=O)OC(C)=O)c2nc[nH]c12` (stereo not given): the fluorescence fold increase is 1.07.

As for `CCOC(=O)c1cc2n(c1C)-c1ccccc1C2=O`, the fluorescence fold increase was 1.02.

As to `COc1ccc(C(=O)NCCc2ccc(S(N)(=O)=O)cc2)cc1OC`, the fluorescence fold increase was 1.15.

For the compound `CCOc1cccc(=O)c2c(C)n(CC3CCCO3)c(C)c12` (stereo not given), the fluorescence fold increase was 1.05.

For `Cc1ccc2nc(-c3ccccc3)cc(C(=O)O)c2c1`, the fluorescence fold increase is 1.22.

As for `C=CCNc1nnc(SCC(=O)N2CCCCC2)c2ccccc12`, the fluorescence fold increase is 2.26 (active).

`CCc1ccc(CCC(=O)Nc2ccc(S(N)(=O)=O)cc2)o1`: the fluorescence fold increase is 1.08.

Take `Cc1ccc(NC(=O)CCN2CCc3ccccc3C2)cc1`: the fluorescence fold increase is 1.02.

Regarding `CCCC(=O)N(CCc1ccccc1)Cc1nc2ccccc2c(=O)[nH]1`, the fluorescence fold increase was 1.13.

For the compound `COc1cc2ccccc2cc1C(=O)Nc1ccc(S(=O)(=O)Nc2cc(C)on2)cc1`, the fluorescence fold increase was 1.32.

For the compound `CCOc1cc2[nH]c(=S)n(CCCN3CCCC3=O)c(=O)c2cc1OCC`, the fluorescence fold increase was 1.07.
